This is an account of results in PubChem BioAssay (NCI).

Assay in all cases: NCI-60 one-dose screen, 48 h (100 = growth as untreated, 0 = no growth, -100 = all killed)
Common to all, as to conditions: 10 µM unless noted

Assay [1] deals with NCI-H23 lung.
The subject of assay [2] is NCI-H226 lung.
The subject of assay [3] is NCI-H322M lung.
In assay [4] the test system is HOP-62 NSCLC.
Assay [5] concerns NCI-H460 lung.
Assay [6] has as its system HOP-92 NSCLC.
Assay [7] concerns NCI-H522 lung.
For assay [8], the system named is A549/ATCC NSCLC.
Assay [9] deals with 786-0 renal.
In assay [10] the test system is COLO 205 colon.

About 83,000 compounds went through this panel and 20% of them were active in at least one assay; those are over-represented in the sample as a whole.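 Plates (96-well) were seeded with cells, treated with compound at one concentration, and incubated for 48 hours before percent growth was determined.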 Values without a mark were called inactive. Calls of active or inactive are those of the source. How the source made its calls: active means growth percent below 10; inactive means the rest.

Take `O=c1[nH]nc(-c2ccc(Br)cc2)c2sc(NC(=S)Nc3ccc(Cl)cc3)nc12`: the growth in [1] was 84.1%; in assay [2], 94.4%; in assay [3] it was 95.3%; in [4], 104%; in assay [5] it was 102%; in assay [6], 92.7%. The growth in [7] is 94.1%; in assay [8] it was 102%; in assay [9], 102%; in assay [10], 124%.

As to `CC(C)C[C@H](C(=O)O)N(C)C(=O)[C@@H]1CCCN1C(=O)[C@H](C)OC(=O)[C@H](CCC(N)=O)NC(=O)[C@@H]1CCC(=O)N1`, the growth was 109% in assay [1]; 101% in assay [2]; 98.5% in assay [3]; 93.4% in [4]; 111% in assay [5]; 102% in [6]. Besides, the growth in assay [7] is 88.7%; in assay [8], 92.2%; in [9], 96.1%; in [10], 99.3%.

Take `Nn1c(SCC(=O)Nc2ccc(Cl)cc2)nnc1-c1cc(F)c(Cl)cc1Cl`: the growth in assay [1] is 93%; in assay [2], 93.5%; in assay [3], 80.2%; in assay [4], 55.8%; in assay [5], 90%; in assay [6], 76.6%. The growth in assay [7] is 66.1%; in assay [8], 87.2%; in assay [9] it was 93.4%; in assay [10], 96.6%.

In the case of `O=CN1N=C(c2ccc(F)cc2)CC1c1cccc(Nc2ccnc3cc(C(F)(F)F)ccc23)c1` (stereo not given), the growth in assay [1] was 42.5%; in assay [2], 60.3%; in [3], 85.1%; in [4] it was 60.8%; in assay [5], 46.7%; in assay [6], 67.4%. Further, the growth was 45.6% in assay [7], 61% in [8], 76.1% in assay [9] and 32.3% in assay [10].

Regarding `Cc1nc2sc(C(=O)Nc3cccc(Cl)c3C)c(N)c2cc1C(C)O` (stereo not given), the growth in assay [1] was 32.6%; in assay [2], 95.8%; in [3], 55.6%; in assay [4], 25.5%; in assay [5] it was 11.1%; in [6], 43.2%. Also, the growth in assay [7] is -24.9% (active); in assay [8] it was 24.7%; in assay [9], 35.6%; in assay [10], -4.18% (active).

In the case of `C[C@H](Oc1cc(-c2cnn(C3CCNCC3)c2)cnc1N)c1c(Cl)ccc(F)c1Cl`, the growth in assay [1] was 71.6%; in assay [2], 109%; in assay [3] it was 75.2%; in assay [4], 66.5%; in assay [5], 57.9%; in assay [6] it was 41.1%. In addition, the growth is 73.1% in assay [7], 72% in assay [8], 49.2% in assay [9] and 46.3% in assay [10].

Regarding `C[C@]12CC[C@@H]3c4ccc(O)cc4CC[C@H]3[C@@H]1C[C@H](O)C2`, the growth in assay [1] was 100%; in assay [2] it was 104%; in [3] it was 89.5%; in assay [4] it was 72.8%; in assay [5] it was 74.3%; in [6], 86.1%. Moreover, the growth in assay [7] is 54.6%; in [8], 49.5%; in assay [9], 88.1%; in assay [10], 128%.

For `Cc1c(O)c(=O)ccn1-c1nc2ccccc2s1`, the growth was 102% in [1]; 92.5% in assay [2]; 88% in [3]; 87.3% in assay [4]; 99.3% in assay [5]; 98.4% in [6]. Besides, the growth in [7] is 75.4%; in [8] it was 92.5%; in [9], 84.6%; in assay [10] it was 96.4%.

As to `COc1ccc(/C=C/C(=O)Nc2ncnc3nc[nH]c23)cc1`, the growth in assay [1] is 97.7%; in assay [2], 104%; in assay [3], 101%; in assay [4], 109%; in assay [5] it was 99.2%; in [6], 106%. In addition, the growth in assay [7] is 81.1%; in [8], 92.9%; in assay [9] it was 95.6%; in assay [10] it was 115%.

Consider `NC[C@@H]1CCN(c2cc3c(cc2F)c(=O)n(N)c(=O)n3Cc2ccc(-c3ccccc3)cc2)C1`, for which the growth was 87.2% in assay [1]; 91.1% in assay [2]; 96.8% in assay [3]; 77.4% in assay [4]; 99.7% in [5]; 73.6% in [6]. Also, the growth in assay [7] is 68.8%; in [8] it was 89.6%; in assay [9], 66.2%; in [10], 88.6%.

Regarding `O=C1C(Cl)=C(Nc2ccc3c(c2NC2=C(Cl)C(=O)c4ccccc4C2=O)C(=O)c2ccccc2C3=O)C(=O)c2ccccc21`, the growth in [1] is -3.56% (active); in assay [2], 36.9%; in assay [3] it was 46.9%; in assay [4] it was 39.5%; in assay [5], 10.4%; in [6], 61.4%. In addition, the growth was 12.4% in assay [7], -31.8% (active) in assay [8], 48.5% in assay [9] and 21.1% in assay [10].

Take `COc1cc(/C=C/CO)cc(OC)c1O[C@@H]1O[C@H](CO)[C@@H](O)[C@H](O)[C@H]1O`: the growth was 102% in [1]; 86.2% in assay [2]; 107% in [3]; 94.2% in assay [4]; 103% in [5]; 94% in assay [6]. The growth was 94.8% in [7], 91.7% in assay [8], 96.7% in assay [9] and 107% in [10].

Consider `CNC(=O)c1cc(Oc2ccc3c(c2)sc2nc(-c4ccc(NC(C)=O)cc4)cn23)ccn1`, for which the growth is 60.1% in [1]; 72.3% in assay [2]; 69.6% in assay [3]; 41.5% in assay [4]; 49.8% in [5]; 35.3% in assay [6]. Besides, the growth in [7] is 28.4%; in [8], 59.6%; in [9] it was 33.8%; in assay [10] it was 47%.

As to `CC(=O)Nc1nc2c(c(N)c1C#N)C(c1cccc(Cl)c1)C1=C(CCCC1=O)N2c1sc2c(c1C#N)CCCC2` (stereo not given), the growth was 67% in [1]; 55.5% in assay [2]; 93.3% in assay [3]; 67.3% in [4]; 53.1% in [5]; 40.1% in [6]. In addition, the growth in assay [7] was 21.3%; in assay [8], 32.8%; in assay [9], 57.6%; in assay [10] it was 59.6%.

`COc1ccc(/C=C(/C(=O)N2CCCC2)c2cc(OC)c(OC)c(OC)c2)cc1`: the growth in assay [1] was 34%; in [2], 69.2%; in assay [3] it was 45.7%; in assay [4] it was 29.3%; in [5], 13.6%; in assay [6] it was 47.9%. Also, the growth is 26.3% in assay [7], 36.1% in assay [8], 35.3% in assay [9] and 4.08% (active) in assay [10].

Take `COc1ccc(C(=O)c2cc(OC)c(OC)c(OC)c2)cc1OC(=O)CCl`: the growth is 24% in assay [1]; 109% in [2]; 44.5% in assay [3]; 22% in [4]; 8.25% (active) in assay [5]; 52.9% in assay [6]. The growth was -12.4% (active) in assay [7], 23% in assay [8], 28.7% in [9] and 16.4% in [10].

On to `N#Cc1c(-c2ccc(Cl)cc2)cc(-c2cc3ccccc3o2)nc1SCC(=O)c1ccc(Cl)cc1`, for which the growth in assay [1] was 91.7%; in assay [2] it was 102%; in assay [3], 104%; in assay [4], 91.4%; in [5], 107%; in assay [6] it was 83.7%. Moreover, the growth in assay [7] is 97.5%; in assay [8], 111%; in [9] it was 97.2%; in assay [10] it was 106%.

For `CCCCn1c(=O)c(/C=C/C(=O)/C=C/c2ccc(O)c(OC)c2)cc2ccc(Cl)cc21`, the growth in [1] is 27.7%; in assay [2], -18.4% (active); in assay [3] it was 50.6%; in [4] it was 59.6%; in assay [5], 14.5%; in assay [6], 77.3%. The growth was -4.4% (active) in assay [7], 26.4% in [8], -0.448% (active) in [9] and 29.7% in assay [10].

`OCCNc1nc(NCCO)nc(Nc2ccc(C3=NN(c4cc(Cl)cc(Cl)c4)C(c4ccccc4)C3)cc2)n1` (stereo not given): the growth was 50.1% in assay [1]; 96.2% in assay [2]; 57.6% in [3]; 29.1% in assay [4]; 23.7% in assay [5]; 72.1% in [6]. Moreover, the growth in assay [7] is 48.1%; in assay [8], 35.9%; in [9], 40.3%; in assay [10], 34.4%.

As to `COc1cccc2c1-c1ccccc1C2=O`, the growth was 43.1% in assay [1]; 84.1% in assay [2]; 44.5% in assay [3]; 37.4% in [4]; 7.57% (active) in assay [5]; 74% in [6]. Moreover, the growth is -13.7% (active) in assay [7], 23.3% in assay [8], 23.9% in [9] and 11.6% in assay [10].

On to `C/C(=C\c1cnc(C)s1)[C@@H]1C[C@@H]2O[C@@H]2CCC[C@H](C)[C@H](O)[C@@H](C)C(=O)C(C)(C)[C@@H](O)CC(=O)O1`, for which the growth in [1] is 31.7%; in [2], 85.3%; in [3], 25.7%; in [4] it was 26.5%; in assay [5], 14.9%; in [6], 52.6%. Besides, the growth is -2.17% (active) in assay [7], 42.3% in assay [8], 43.6% in assay [9] and -8.64% (active) in assay [10].

Take `COc1ccc(NC(=O)c2ccc(Nc3ncnc4[nH]c(C)c(C)c34)cc2)cc1`: the growth was 102% in [1]; 106% in assay [2]; 101% in assay [3]; 108% in [4]; 98.4% in assay [5]; 111% in [6]. Also, the growth in [7] is 97.4%; in assay [8], 94.8%; in assay [9], 101%; in assay [10] it was 115%.

As to `CCCCCCN1C(=O)CN=C1Nc1ccc2cc3ccc(NC4=NCC(=O)N4CCCCCC)cc3nc2c1`, the growth is 64.8% in assay [1]; 81.7% in [2]; 79.7% in assay [3]; 82.4% in [4]; 57.5% in assay [5]; 82.9% in [6]. The growth in assay [7] is -9.83% (active); in assay [8] it was 74.5%; in [9] it was 36.1%; in [10], 40.3%.

For `C/C(=N/Nc1nc2ccccc2n1C)c1ccccn1`, the growth in assay [1] was 6.57% (active); in [2], -12.1% (active); in assay [3], 14.7%; in assay [4], -7.45% (active); in assay [5] it was -23.3% (active); in assay [6] it was 15.9%. In addition, the growth in [7] was -4.8% (active); in assay [8], 4.01% (active); in assay [9], 9.02% (active); in [10] it was -4.66% (active).

In the case of `CCOC(=O)c1c(C)nc2c(c1N)CC(=O)N2CCc1ccccc1`, the growth is 53.2% in [1]; 42.1% in [2]; 59.3% in assay [3]; 5.73% (active) in [4]; 6.52% (active) in [5]; 25.3% in assay [6]. Also, the growth in assay [7] was -6.01% (active); in assay [8], 23%; in [9], 8.72% (active); in [10] it was 10.7%.

Take `O=C(O)c1cn(C2CC2)c2cc(N3CCN(Cc4nnc(Nc5ccccc5)o4)CC3)c(F)cc2c1=O`: the growth in assay [1] is 105%; in assay [2], 108%; in assay [3], 93.5%; in assay [4], 99.8%; in assay [5], 104%; in assay [6] it was 104%. Also, the growth in assay [7] was 92.7%; in [8], 98.3%; in assay [9], 94.9%; in assay [10], 104%.
